A selection: hits, their analogues and other compounds. The true share with any hit is near 6.5%.
HCMV inh – human cytomegalovirus inhibition; HFF cells, HCMV-luciferase reporter, 72 h; active compounds read low; activity change, negative = inhibition, % at 57.5 µM; 410,000 tested, 4.5% active; AID 1259415; in the data active = activity change below about -60%; inconclusive = no clear call, values can overlap the other calls; inactive = above about -39%
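HFF cells seeded 16 h at 37C, treated with compounds, infected with luciferase-reporter HCMV at MOI 1 PFU/cell; luciferase read at 72 h post infection, normalized to buffer-only and Salinomycin controls.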
LASV entry inh – inhibitors of Lassa virus binding or cell entry | Lassa virus pseudotype entry inhibition, cell reporter | 300,000 tested, 1.2% active | Potency, µM (titrated, usually from 37.9 µM), for inactives: at the highest dose activity change, negative = inhibition, most hits filed as inhibitors | AID 540256; calls by dose curve; tested in HEK293 cells; also: potency is read from the fitted curve at half-maximal effect; nearly all actives have a fitted effect of over 50% in size
VACV Venus inh – inhibitors of vaccinia virus (Venus reporter); Vaccinia virus Venus reporter expression, fluorescence; Potency, µM (doses to about 36.5 µM), without a hit: at the highest dose activity change, negative = inhibition, hits mostly inhibitors; 330,000 tested, 0.46% active; calls by dose curve; tested in A549 cells; also: potency is read from the fitted curve at half-maximal effect; nearly all actives have a fitted effect of over 30% in size
MARV entry inh – blocks Marburg virus binding to or entry into cells | Marburg virus pseudotyped entry inhibition, cell reporter | Potency, µM (series often up to 37.8 µM), without a hit: at the top dose activity change, negative = inhibition, actives largely listed as inhibitors | 300,000 tested, 1.8% active; calls by dose curve; tested in HEK293 cells; also: potency is read from the fitted curve at half-maximal effect
VACV mCherry inh – inhibitors of vaccinia virus infection (mCherry reporter signal); Vaccinia virus mCherry reporter infection, fluorescence; Potency, µM (highest dose often 36.5 µM), without a hit: at the top dose activity change, negative = inhibition, hits mostly inhibitors; 310,000 tested, 0.63% active; calls by dose curve; tested in A549 cells; also: potency is read from the fitted curve at half-maximal effect; nearly all actives have a fitted effect of over 35% in size
FMDV inh – foot and mouth disease virus antiviral activity; FMDV antiviral cell-based qHTS; Potency, µM (highest dose often 57.9 µM), for inactives: at the top dose activity change, negative = inhibition, most hits filed as inhibitors; 410,000 tested, 1.2% active; AID 1159524; calls by dose curve; tested in HEK293T cells; also: read-out not given here; potency is read from the fitted curve at half-maximal effect; nearly all actives have a fitted effect of over 45% in size
Active calls of the source: *; ! = not active in a repeat; [ ] = another dose, or the depositor's remark. % is scaled to controls: 0 for no effect and ±100 for the full control effect.

For CCC(=O)N1CCc2cc(Br)cc(S(=O)(=O)CCC(=O)NCC3CCCO3)c21 (stereo unspecified) the results were HCMV inh -109*, LASV entry inh 4%, VACV Venus inh -2%, MARV entry inh inconclusive, VACV mCherry inh -15% and FMDV inh -17%.
COc1ccc(N=C2NN=C(c3ccc4c(c3)OCCO4)CS2)cc1 was read as HCMV inh 5, LASV entry inh -13%, VACV Venus inh -10%, MARV entry inh 1% and FMDV inh 2%.
`O=C(CCl)N1c2ccccc2OCC1c1ccccc1` (stereo unspecified) gave HCMV inh -62*, LASV entry inh 0%, VACV Venus inh -7%, MARV entry inh 19%, VACV mCherry inh inactive and FMDV inh 18µM*.
COc1ccc(NC(=O)C2SC(=S)N=C2N)cc1 (stereo unspecified) was read as MARV entry inh 9%.
For Cc1ccc(C)c(-c2cc(C(=O)Nc3nccs3)c3ccccc3n2)c1 the results were HCMV inh -71*, LASV entry inh -24%, MARV entry inh -13% and FMDV inh inconclusive.
For CCOC(=O)Cn1nc(-c2ccccc2)c2cnc3ccc(OCC)cc3c21 the results were HCMV inh 4, LASV entry inh 1%[46.1 µM], VACV Venus inh -1%, MARV entry inh 2%[46.1 µM], VACV mCherry inh -6% and FMDV inh -21%.
CC(C)N(c1ccccc1)c1ccc(NC(=S)NCCN(C)C)cc1 was read as HCMV inh -26, LASV entry inh inconclusive, VACV Venus inh -5%, MARV entry inh 11µM*, VACV mCherry inh -7% and FMDV inh inconclusive.
For Cc1ccc(C(=O)Nc2ccccc2[N+](=O)[O-])cc1S(=O)(=O)N1CCOCC1 the results were HCMV inh -7, LASV entry inh 1%, VACV Venus inh -3%, MARV entry inh -1%[46.1 µM], VACV mCherry inh inactive and FMDV inh -2%.
For C=CCOC(=O)/C(=C\c1ccccc1)NC(=O)c1ccc(C)cc1 the results were HCMV inh -67*, VACV Venus inh -12%, VACV mCherry inh -10% and FMDV inh 69%.
`COc1ccccc1C(=O)N(Cc1cc2cccc(C)c2nc1N1CCC(O)CC1)C1CC1` gave VACV Venus inh 5%, VACV mCherry inh -14% and FMDV inh -7%.
For CSc1ccc(CCNC(=O)C(C)n2nc(C)c3c(C)n(-c4ccccc4)nc3c2=O)cc1 (stereo unspecified) the results were HCMV inh -33, LASV entry inh -8%[46.1 µM], VACV Venus inh -13%, VACV mCherry inh -24% and FMDV inh inconclusive.
`C=C(CCC(=O)c1ccccc1)C(=O)c1ccccc1` gave HCMV inh -81*, LASV entry inh inconclusive, VACV Venus inh inconclusive, MARV entry inh inconclusive, VACV mCherry inh -17% and FMDV inh inconclusive.
Screening CCCCn1c(N)c(N(CCC(C)C)C(=O)COC(=O)c2ccc([N+](=O)[O-])s2)c(=O)[nH]c1=O returned HCMV inh -95*, LASV entry inh 1%, VACV Venus inh inconclusive, MARV entry inh -1%, VACV mCherry inh -13% and FMDV inh -23%.
For COc1cc(/C=C/C(=O)c2ccc3c(c2)OCCO3)cc(Br)c1OCC(=O)N(C)C the results were HCMV inh -97*, LASV entry inh -23%, VACV Venus inh inconclusive, MARV entry inh inconclusive, VACV mCherry inh 2.8µM* and FMDV inh 7.9µM*.
`CCc1cc(C(C)=O)c(O)cc1OCCCCCC(C)(C)c1nn[nH]n1` gave FMDV inh 13%.
For CC(=O)c1c(C)oc2c1C(=O)c1ccccc1C2=O the results were HCMV inh -72*, LASV entry inh -11%, VACV Venus inh -2%, MARV entry inh -2%, VACV mCherry inh -15% and FMDV inh inconclusive.
`COC(=O)C1CCN(C(=O)c2cc(-c3ccc(Cl)s3)nc3ccccc23)CC1` gave HCMV inh -33 and FMDV inh 35µM*.
COCCNC(=O)[C@H]1[C@H](CO)[C@H]2Cn3c(ccc(-c4ccc(F)cc4)c3=O)[C@@H]1N2C(=O)NC(C)C was read as HCMV inh 3.
